# Assay results from PubChem BioAssay AID588475 (Sanford-Burnham Center for Chemical Genomics, 2011).
# Out of some 350,000 compounds screened, about 2,100 (0.6%) were called active.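 The calls were made as follows: active = inhibition of the ligand-induced calcium signal above about 50% at the single tested concentration (limit read from the data); inactive = the rest.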 The sample as a whole holds a higher share of actives than the screen did.
# Assay: blockers of CRF-evoked CRF-R2/CRF-BP calcium response – cell-based, HEK293, calcium dye fluorescence, uHTS, primary screen (AID 588475)
# Conditions: CRF-induced calcium fluorescence, at 11.8 µM, hits give high values
row,Structure (SMILES),inhibition
1,CN(CC(=O)Nc1cccc(F)c1)C(=O)CC1CCCC1,-9.75% (inactive)
2,CCc1nc2ccccc2n(CCOCCOCCn2c(=O)c(CC)nc3ccccc32)c1=O,-9.64% (inactive)
3,COc1ccc(CC(=O)OC(C)C(=O)Nc2ccc(S(N)(=O)=O)cc2)cc1 (configuration not stated),-1.19% (inactive)
4,Cc1cccc(CSc2nc3c(c(=O)n2C)SCC3)c1,59.8% (active)
5,CC(C)=N/N=C1/NC(=O)C(Cc2ccccc2)S1 (configuration not stated),2.42% (inactive)
6,CCOc1ccc(NC(=O)Nc2cc(C)ccc2OC)cc1,54.1% (active)
7,COc1cccc(CNC(=O)CCC2CCCN(C(=O)c3ccc(F)c(Cl)c3)C2)c1 (configuration not stated),6.37% (inactive)
8,CC(C)Oc1ccc(Cc2n[nH]c(=S)n2Cc2ccccc2)cc1Cl,2.65% (inactive)
9,COc1ccc(S(=O)(=O)N2CCOCC2)cc1NC(=O)COc1ccccc1,12.8% (inactive)
10,CC(C)C(NS(=O)(=O)c1cccs1)C(=O)Nc1nc(C(C)(C)C)cs1 (configuration not stated),7.44% (inactive)
11,O=C(N/N=C/c1cc(Br)c(O)c([N+](=O)[O-])c1)C(O)(c1ccccc1)c1ccccc1,4.64% (inactive)
12,Cc1ccc(C(=O)c2coc3ccc(O)c(CN(C)C)c23)cc1,-15.4% (inactive)
13,COc1ccc(Cl)cc1NC(=O)CNc1ccccc1F,61.7% (active)
14,S=c1[nH]ccn1-c1ccc(Cl)cc1,-16.2% (inactive)
15,O=C(CCCn1c(=O)c2sccc2n(CC(=O)NCC2CCCO2)c1=O)NCc1ccco1 (configuration not stated),-17.3% (inactive)
16,COC(=O)c1ccc(NC(=O)c2ccccc2NS(=O)(=O)c2ccccc2)cc1,61% (active)
17,O=C(NCC(F)(F)F)c1ccc(S(=O)(=O)NCCc2ccc3c(c2)OCCO3)cc1,2.25% (inactive)
18,Cc1ccc(C)c(NC(=O)COC(=O)CSc2ccccc2)c1,6.02% (inactive)
19,Cc1ccccc1N1CCN(Cc2nc(Cc3ccccc3F)no2)CC1,10.3% (inactive)
20,O=S(=O)(Nc1cc(Cl)ccc1N1CCOCC1)c1ccccc1Cl,3.16% (inactive)
21,c1ccc(C(=NNc2nc3ccccc3s2)c2ccccn2)cc1,-36.8% (inactive)
22,O=C1c2cccc3c([N+](=O)[O-])ccc(c23)C(=O)N1CC1CCCO1 (configuration not stated),87.2% (active)
23,CCc1nnc(NC(=O)CSc2nc(SC)ns2)s1,-5.79% (inactive)

row,Structure (SMILES),inhibition
1,COc1cccc(C(=O)N2CCCC(CCC(=O)NCc3ccc(F)c(F)c3)C2)c1 (configuration not stated),50.4% (active)
2,CC(O)c1ccc(OCCN(C)c2ccccn2)cc1 (configuration not stated),-5.71% (inactive)
3,O=C(/C(=N\O)n1cncn1)c1ccc(Br)cc1Br,14.7% (inactive)
4,CC(C)NC(=O)CSc1ccccc1C(=O)NCc1ccc2c(c1)OCO2,17% (inactive)
5,COc1ccc(CCNC2=C(Cl)C(=O)N(Cc3ccccc3)C2=O)cc1OC,54% (active)
6,CN(CCC(=O)Nc1cc(S(=O)(=O)N(C)C)ccc1Cl)CC(=O)Nc1ccc(F)cc1,-7.88% (inactive)
7,COc1ccc(C)cc1NC(=O)Nc1ccccc1SC,23.5% (inactive)
8,CCS(=O)(=O)C1=NSC2=NC(=O)/C(=C\c3cc(C)n(-c4cccc(OC)c4)c3C)C(=N)N21,81.8% (active)
9,CCN(CC)C(=O)CSc1ncnc2c1cnn2-c1ccccc1,55.8% (active)
10,Cc1nn(-c2ccc([N+](=O)[O-])cc2)c(N)c1-c1ccccc1,51.6% (active)
11,COCCCNC(=O)c1ccc(CNS(=O)(=O)c2ccc(NC(C)=O)cc2)cc1,-2.43% (inactive)
12,COCC(C)n1c(SCC(=O)NC2CCCCC2C)nc2ccccc2c1=O (configuration not stated),6.09% (inactive)
13,O=C(Nc1ccc(S(=O)(=O)Nc2ccccn2)cc1)c1ccccc1,-0.79% (inactive)
14,O=C(NCC(=O)N(CC1CCCO1)C(C(=O)NC1CCCCC1)c1ccccc1)c1ccco1 (configuration not stated),2.38% (inactive)
15,CCCC(=O)Nc1cc(OCC)c(NC(=O)NC2CCCCC2)cc1OCC,15.3% (inactive)
16,Cc1nn(-c2ccccc2)c(C)c1/C=C/C(=O)OC(C)C(N)=O (configuration not stated),23.7% (inactive)
17,O=C(Nc1nnc(C2=COCCO2)o1)c1ccc([N+](=O)[O-])s1,-4.65% (inactive)
18,O=C(NC(=S)Nc1ccccc1N1CCCCC1)c1ccc(F)cc1,-90.3% (inactive)
19,COC(=O)Cn1cnc2scc(-c3ccc(C)c(C)c3)c2c1=O,0.19% (inactive)
20,COc1ccc(C(CC(=O)Nc2ccc(C)cc2)NC(=O)C(F)(F)F)cc1 (configuration not stated),-3.52% (inactive)
21,Cc1ccc(C)c(NC(=O)C(OC(=O)c2ccc(C)s2)c2ccccc2)c1 (configuration not stated),-6.3% (inactive)
22,Cc1ccccc1Nc1scc(-c2ccc(Br)cc2)[n+]1-c1ccccc1C,56.5% (active)
23,CCCOc1ccc(CNC(=O)C2CCN(c3nn4c(=O)cc(C)nc4s3)CC2)cc1,4.13% (inactive)

row,Structure (SMILES),inhibition
1,COCc1[nH]nc2c1C(C1C=CCCC1)C(C#N)=C(N)O2 (configuration not stated),-8.71% (inactive)
2,COc1ccc(C2C(C#N)=C(N)Oc3n[nH]c(C)c32)cc1CN1CCN(c2ccc(F)cc2)CC1 (configuration not stated),3.36% (inactive)
3,CCOC(=O)/C(C#N)=C\c1c(C)cc(C)c(COC(C)=O)c1C,3.93% (inactive)
4,CCc1cc(=O)oc2c(C)c(OCC(=O)N3CC[C@@]4(O)CCCC[C@H]4C3)ccc12,-9.77% (inactive)
5,NC(N)=N/N=C/c1ccc(OCc2ccc(Cl)cc2Cl)cc1,-68.7% (inactive)
6,Cc1ccc(NC(=O)NC2CCCCC2)cc1S(=O)(=O)N1CCOCC1,5.45% (inactive)
7,CCn1c(SCC(=O)NC2CC2)nnc1-c1ccccn1,2.34% (inactive)
8,COCc1cc(=O)[nH]c(SC)n1,9.17% (inactive)
9,Cc1ccc(NS(=O)(=O)c2ccc(C(C)C)cc2)cc1S(=O)(=O)N1CCOCC1,-10.7% (inactive)
10,O=C(O)C(NS(=O)(=O)c1cccc2nsnc12)c1ccccc1 (configuration not stated),8.07% (inactive)
11,O=C1CC2(CCCC2)C(=O)N1CN1CCN(S(=O)(=O)c2ccc(F)cc2F)CC1,6.17% (inactive)
12,COCC(C)n1c(SCc2ccc(C(=O)OC)o2)nc2ccccc2c1=O (configuration not stated),51.9% (active)
13,CC1CCc2[nH]c3ccc(C(=O)N(C)CC(=O)Nc4cccc(F)c4)cc3c2C1 (configuration not stated),104% (active)
14,Cc1cc([N+](=O)[O-])ccc1NS(=O)(=O)c1ccccc1,17.8% (inactive)
15,Cc1ccc(S(=O)(=O)/N=C(\CN2CCOCC2)N2CCOCC2)cc1,12.5% (inactive)
16,Cc1ccc(NC(=O)Cn2sc3ccccc3c2=O)cc1,3.99% (inactive)
17,CNC(=O)C[C@H]1C(=O)N(Cc2ccccc2)C[C@@H]1CSC,-10.7% (inactive)
18,O=C(CSC1=Nc2ccccc2C2=NC(c3ccccc3)C(=O)N12)NCC1CCCO1 (configuration not stated),10.2% (inactive)
19,CC(CO)(CO)NC(=O)c1ccc(=O)[nH]n1,2.66% (inactive)
20,COc1ccc(/C=C2\CCc3ccccc3C2=O)c(OC)c1OC,89.8% (active)
21,O=[N+]([O-])c1ncc(Br)cc1Nc1ccccc1,17.9% (inactive)
22,S=c1[nH]nc(-c2ccc(Cl)cc2)n1CC1CCCO1 (configuration not stated),19% (inactive)
23,COc1ccc(S(=O)(=O)N2CCOCC2)cc1NC(=O)CSc1cc(C)ccc1C,1.57% (inactive)

row,Structure (SMILES),inhibition
1,O=C(c1nnc(-c2ccc(Cl)cc2)o1)C1CCCC1,1.38% (inactive)
2,CN(C(=O)CCNC(=O)Cn1ccc2ccccc2c1=O)c1ccc(Br)cc1,1.39% (inactive)
3,COc1ccc(S(=O)(=O)N2CCN(C(=O)c3cccs3)CC2)cc1OC,22.7% (inactive)
4,O=C(Nc1c2c(nn1-c1ccccc1)CS(=O)(=O)C2)C1CCCC1,7.96% (inactive)
5,Cc1c(C(=O)OCC(=O)N(CCC#N)c2ccccc2)oc2c1ccc1ccccc12,-18.4% (inactive)
6,CCOC(=O)c1cc2occc2n1CC(=O)NC1CCC(C)CC1 (configuration not stated),4.37% (inactive)
7,N#CCc1c[nH]c2ccc([N+](=O)[O-])cc12,2.31% (inactive)
8,CCOc1ccc(N(CC(=O)Nc2ccccc2F)S(=O)(=O)c2c(C)[nH]c(=O)[nH]c2=O)cc1,-6.15% (inactive)
9,O=C(N[C@H]1C/C=C\C(c2cccc(F)c2)N(Cc2ccccc2)C(=O)C1)OCC1c2ccccc2-c2ccccc21 (some centres not stated),98.1% (active)
10,Cc1ccc(NS(=O)(=O)c2cccs2)cc1S(=O)(=O)N1CCCCCC1,122% (active)
11,CCCc1cc(=O)n2[nH]c(C)c(-c3ccc(Cl)cc3)c2n1,13.7% (inactive)
12,CN(c1ccc(C(=O)NCCC2=CCCCC2)cc1)S(C)(=O)=O,3.31% (inactive)
13,O=C(NNS(=O)(=O)c1ccc(F)cc1)c1ccc([N+](=O)[O-])cc1Cl,0.78% (inactive)
14,O=C(NCCCN1CCOCC1)c1ccccc1NS(=O)(=O)c1ccc(Br)cc1,1.32% (inactive)
15,Cc1ccc(OCC(=O)Nc2ccccc2C(=O)NC2CC2)cc1C,0.16% (inactive)
16,COc1ccc(OC)c(CNC(=O)Cn2nc(C)c3c(C)n(-c4ccc(C)cc4)nc3c2=O)c1,9.58% (inactive)
17,CCCN(CC(=O)Nc1ccccc1C)C(=O)c1ccc2[nH]c3c(c2c1)CC(C)CC3 (configuration not stated),-10.4% (inactive)
18,Cn1cc(S(=O)(=O)N2CCN(c3ccc(F)cc3)CC2)c(=O)n(C)c1=O,-4.51% (inactive)
19,O=C(NC(Nc1nc2ccc([N+](=O)[O-])cc2s1)(C(F)(F)F)C(F)(F)F)c1ccccc1,56.4% (active)
20,O=C(COc1ccc(Cl)cc1)NCCSc1ccccc1,9.25% (inactive)
21,COC(=O)Nc1ncc(CN2C(=O)c3ccccc3C2=O)s1,-1.89% (inactive)
22,CCn1cc(/C=C(\NC(=O)c2cc(OC)c(OC)c(OC)c2)C(=O)N2CCN(C)CC2)c2ccccc21,-8.31% (inactive)
23,CCn1c(SCC(=O)NC2CC2)nnc1-c1ccncc1,52% (active)
